In the library only some 2.4% were active in any assay of this set; here they are far more common.
M1 PAM – human M1 muscarinic receptor positive allosteric modulators, primary screen, CHO-K1 cells, Fluo-8 calcium fluorescence, 1536-well | CHO-K1 hM1, ACh EC20; 0% = ACh EC20, 100% = maximal ACh | activation, % at 3 µM | actives 0.088% (n = 360,000); in the data active means activation above about 19%, passing the limit was not always enough
Target sequence (P11229 whole entry, looked up): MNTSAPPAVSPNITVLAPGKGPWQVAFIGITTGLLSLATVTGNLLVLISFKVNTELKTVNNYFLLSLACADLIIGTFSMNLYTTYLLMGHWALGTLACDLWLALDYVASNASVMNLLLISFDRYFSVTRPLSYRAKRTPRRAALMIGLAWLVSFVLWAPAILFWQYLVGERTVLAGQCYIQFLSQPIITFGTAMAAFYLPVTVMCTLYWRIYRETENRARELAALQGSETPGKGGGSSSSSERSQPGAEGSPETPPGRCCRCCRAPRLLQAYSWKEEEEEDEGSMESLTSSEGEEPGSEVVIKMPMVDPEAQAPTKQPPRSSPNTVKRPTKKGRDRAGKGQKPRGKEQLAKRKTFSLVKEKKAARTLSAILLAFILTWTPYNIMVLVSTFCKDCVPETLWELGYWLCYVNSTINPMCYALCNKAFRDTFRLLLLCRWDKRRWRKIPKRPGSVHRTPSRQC
M1 antag – human M1 muscarinic receptor antagonists, primary screen, CHO-K1 cells, Fluo-8 calcium fluorescence, 1536-well. Muscarinic acetylcholine receptor M1 (Homo sapiens), P11229. CHO-K1 hM1, ACh EC80 antagonist. inhibition, % at 3 µM. actives 1.3% (n = 360,000). AID 588852, 2011;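 active means percent inhibition above its own plate's cutoff, namely the mean of that plate's compound wells plus 3 SD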;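 further: peak over basal fluorescence ratio during 140 s after agonist addition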
M1 ag – human M1 muscarinic receptor agonists, primary screen, Fluo-8 calcium fluorescence, CHO-K1 cells, HTS; Muscarinic acetylcholine receptor M1 (Homo sapiens), P11229; activation, % at 3 µM; actives 0.33% (n = 360,000); CHO-K1 hM1, agonist mode; 0% DMSO, 100% acetylcholine EC100;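 active means activation above the run's mean compound activation plus 3 SD, cut at about 16% in these data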;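 further: peak over basal fluorescence ratio within a 140 s kinetic read after compound addition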
CHO-K1 Ca antag – counter-screen for M1 antagonists: effect in parental CHO-K1 cells. ATP-induced calcium, Fluo-8 fluorescence. inhibition, % at 3 µM. actives 0.6% (n = 360,000). AID 602250;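 active means inhibition above a per-plate cutoff, the plate's mean sample inhibition plus 3 SD, cut at about 24% in these data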
M1 ag parental – counter-screen for M1 agonists: effect in parental CHO-K1 cells; Fluo-8 calcium fluorescence; scaled to maximal ATP response, vehicle zero; activation, % at 3 µM; actives 0.48% (n = 360,000); in the data active means activation above about 15%;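 further: untransfected CHO-K1 host cells lacking M1 receptor as counterscreen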
M1 PAM parental – nonselective calcium activators in parental CHO-K1 cells, primary screen, counter-screen for M1 PAM project, cell-based, Fluo-8 calcium fluorescence, full deck, 1536-well. actives 0.02% (n = 360,000). AID 602247, 2012. activation, % at 3 µM. ATP EC20; 0% at ATP EC20, 100% at ATP max;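 active means activation above the run cutoff, the mean activation of all test compounds plus 3 SD, cut at about 40% in these data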;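 further: peak over basal fluorescence ratio in a 140 s read after ATP addition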
Hits are given with their value.

Results for CCOC(=O)N1CCC(N2CCN(CCC(C)C)C(CCO)C2)CC1 (configuration not stated) ?
M1 PAM: inactive; M1 antag: 41; M1 ag: inactive; CHO-K1 Ca antag: inactive; M1 ag parental: inactive; M1 PAM parental: inactive

Results for CCOc1cc(C(=O)Nc2ccc(S(=O)(=O)N3CCCCC3)cc2)ccc1OCC(=O)N1CCOCC1 ?
M1 PAM: inactive; M1 antag: inactive; M1 ag: inactive; CHO-K1 Ca antag: inactive; M1 ag parental: inactive; M1 PAM parental: inactive

Results for CCN(CC)S(=O)(=O)c1ccc(S(=O)(=O)Nc2ccc3c(c2)oc2ccccc23)cc1 ?
M1 PAM: inactive; M1 antag: inactive; M1 ag: inactive; CHO-K1 Ca antag: 24.9; M1 ag parental: inactive; M1 PAM parental: inactive

What do the screens show for `Cc1c(OCC(=O)NCc2cccnc2)ccc2c3c(c(=O)oc12)CCCC3`?
M1 PAM: inactive; M1 antag: inactive; M1 ag: inactive; CHO-K1 Ca antag: inactive; M1 ag parental: inactive; M1 PAM parental: inactive

What do the screens show for `CN1CCN(C(=O)c2ccccc2NC(=O)c2cccs2)CC1`?
M1 PAM: inactive; M1 antag: active; M1 ag: inactive; CHO-K1 Ca antag: inactive; M1 ag parental: inactive; M1 PAM parental: inactive

How did O=C(Cc1ccc(Cl)cc1)c1ccc(O)cc1 do in these assays?
M1 PAM: inactive; M1 antag: inactive; M1 ag: inactive; CHO-K1 Ca antag: inactive; M1 ag parental: inactive; M1 PAM parental: inactive

Results for CC12CCC(=O)C=C1CCC1C2C(O)CC2(C)C(c3csc(N)n3)CCC12 (configuration not stated) ?
M1 PAM: inactive; M1 antag: 42; M1 ag: inactive; CHO-K1 Ca antag: inactive; M1 ag parental: inactive; M1 PAM parental: inactive

How did COc1ccc(NS(=O)(=O)c2ccc(N3CCCCC3)c(N)c2)cc1 do in these assays?
M1 PAM: inactive; M1 antag: 35.7; M1 ag: inactive; CHO-K1 Ca antag: inactive; M1 ag parental: inactive; M1 PAM parental: inactive

How did COc1ccccc1CCc1nnc(CCC(=O)N(C)Cc2cccc3cnccc23)o1 do in these assays?
M1 PAM: inactive; M1 antag: inactive; M1 ag: inactive; CHO-K1 Ca antag: 25; M1 ag parental: inactive; M1 PAM parental: inactive

What do the screens show for `Cc1ccc(OCC(=O)Nc2ccc3c(c2)OCO3)c([N+](=O)[O-])n1`?
M1 PAM: inactive; M1 antag: inactive; M1 ag: inactive; CHO-K1 Ca antag: inactive; M1 ag parental: inactive; M1 PAM parental: inactive

What do the screens show for `S=C(NCCc1ccncc1)Nc1cccc2ccccc12`?
M1 PAM: inactive; M1 antag: inactive; M1 ag: inactive; CHO-K1 Ca antag: 27; M1 ag parental: inactive; M1 PAM parental: inactive

How did Cc1c(-n2cc(C(=O)c3cc(F)ccc3O)cc(C#N)c2=O)c(=O)n(-c2ccccc2)n1C do in these assays?
M1 PAM: inactive; M1 antag: inactive; M1 ag: inactive; CHO-K1 Ca antag: inactive; M1 ag parental: inactive; M1 PAM parental: inactive

What do the screens show for `Cn1cccc1/C=C1\Cc2ccccc2C1=O`?
M1 PAM: inactive; M1 antag: inactive; M1 ag: inactive; CHO-K1 Ca antag: inactive; M1 ag parental: inactive; M1 PAM parental: inactive

Results for CCc1ccc2c(c1)C(=O)C(=O)N2CCS(=O)(=O)c1ccccc1 ?
M1 PAM: inactive; M1 antag: inactive; M1 ag: inactive; CHO-K1 Ca antag: inactive; M1 ag parental: inactive; M1 PAM parental: inactive

Results for O=C(C#Cc1cccc([N+](=O)[O-])c1)c1ccccc1 ?
M1 PAM: inactive; M1 antag: inactive; M1 ag: inactive; CHO-K1 Ca antag: 27; M1 ag parental: inactive; M1 PAM parental: inactive

What do the screens show for `CC(=O)c1ccc(N2CCN(C(=O)CN(C)S(=O)(=O)c3cnc[nH]3)CC2)cc1`?
M1 PAM: inactive; M1 antag: inactive; M1 ag: inactive; CHO-K1 Ca antag: inactive; M1 ag parental: inactive; M1 PAM parental: inactive

How did CC(NC(=O)c1ccc(Br)o1)C1CCCO1 (configuration not stated) do in these assays?
M1 PAM: inactive; M1 antag: inactive; M1 ag: inactive; CHO-K1 Ca antag: inactive; M1 ag parental: inactive; M1 PAM parental: inactive
